{"source": "PubChem BioAssay AID1851", "about": "(National Center for Advancing Translational Sciences (NCATS), 2009)", "note": "Screen size: about 16,000 compounds; about 2,600 (16%) were called active. About 20% were inconclusive and are not listed. Only a sample is shown. Values without a mark were called inactive. Calls follow the shape of the dose curve; as a rule, active = well fitted curve in the direction sought with a large enough effect; inconclusive = small, poorly fitted or top-dose-only effect, or effect the other way; inactive = no such curve, though single readings can be large or run the other way. % is scaled to controls: 0 for no effect and ±100 for the full control effect.", "data": [{"target": "Cytochrome P450 2D6 (Homo sapiens) (UniProt P10635)", "sequence (P10635 whole entry, looked up)": "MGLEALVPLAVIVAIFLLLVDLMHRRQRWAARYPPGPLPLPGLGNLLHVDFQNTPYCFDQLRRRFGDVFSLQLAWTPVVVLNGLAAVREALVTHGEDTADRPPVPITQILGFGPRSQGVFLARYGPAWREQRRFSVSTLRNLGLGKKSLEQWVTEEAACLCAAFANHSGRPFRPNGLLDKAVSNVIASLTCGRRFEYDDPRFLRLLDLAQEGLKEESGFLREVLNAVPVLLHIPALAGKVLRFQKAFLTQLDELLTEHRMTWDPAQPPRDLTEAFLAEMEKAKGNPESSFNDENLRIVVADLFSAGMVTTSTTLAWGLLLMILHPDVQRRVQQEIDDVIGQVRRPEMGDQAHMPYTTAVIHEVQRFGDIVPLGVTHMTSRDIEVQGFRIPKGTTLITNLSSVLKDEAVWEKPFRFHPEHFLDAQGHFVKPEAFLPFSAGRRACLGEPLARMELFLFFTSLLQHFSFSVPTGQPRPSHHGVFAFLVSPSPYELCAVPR", "experiment": "Cytochrome panel assay with activity outcomes", "conditions": "recombinant CYP, pro-luciferin dealkylation, luminescence, p450-cyp2d6; series mostly up to 57.1 µM; activity, negative = inhibition: at the top concentration", "values": [{"smiles": "CC(C)NC(=O)N1CC2(CCN(C(=O)c3ccncc3)CC2)C1", "activity, negative = inhibition": "-0.648%"}, {"smiles": "O=C(c1ccncc1)N1CCC2(CC1)CCN(c1ccccc1)CC2", "activity, negative = inhibition": "-13.6%"}, {"smiles": "CC(=O)c1cc2c(cc1NC(=O)c1c(-c3ccccc3)noc1C)OCO2", "activity, negative = inhibition": "-37.3%"}, {"smiles": "COc1ccc(C[C@@H]2C(=O)N[C@H](C)C(=O)N(C)[C@@H]3Cc4ccc(cc4)Oc4cc(ccc4O)C[C@H](C(=O)N[C@@H](C)C(=O)N[C@H](C)C(=O)N2C)N(C)C3=O)cc1", "activity, negative = inhibition": "-5.02% [at 11.4 µM]"}, {"smiles": "COc1ccccc1CN(Cc1cc2cc3c(cc2[nH]c1=O)OCCO3)Cc1nnnn1Cc1ccco1", "AC50": "14.1 µM (active)"}, {"smiles": "CCCOc1ccc(C(=O)NC(=S)Nc2nc3ccc(C)cc3s2)cc1", "activity, negative = inhibition": "-1.11%"}, {"smiles": "COc1ccccc1CN1CC[C@@]2(CCCN(S(=O)(=O)c3ccccc3)C2)C1", "AC50": "0.01 µM (active)"}, {"smiles": "CCN(CC)c1ncnc2c1sc1nc(C)cc(C)c12", "activity, negative = inhibition": "-9.59%"}, {"smiles": "O=C(O)c1ccc(CSc2nc3ccccc3o2)cc1", "activity, negative = inhibition": "7.39%"}, {"smiles": "O=S(=O)(c1ccccc1)N1CCN(c2cc(-c3ccccc3)nc3ncnn23)CC1", "activity, negative = inhibition": "-10.2%"}, {"smiles": "Cn1cccc1C(=O)N1CCC2(CC1)CCN(C(c1ccccc1)c1ccccc1)CC2", "activity, negative = inhibition": "-10.5%"}, {"smiles": "NOCC(=O)O", "activity, negative = inhibition": "1.43%"}, {"smiles": "CC(C)NC(=O)N1CCCC2(CCN(C(=O)c3ccncc3)CC2)C1", "activity, negative = inhibition": "3.22%"}, {"smiles": "O=C(N/C(=C/c1ccco1)C(=O)N1CCCCCC1)c1cccs1", "activity, negative = inhibition": "9.59%"}, {"smiles": "O=C(c1ccncc1)N1CCC[C@@]2(CCN(c3ncccn3)C2)C1", "activity, negative = inhibition": "-15%"}, {"smiles": "Cn1cccc1C(=O)N1CCC2(CCN(Cc3ccccc3)CC2)CC1", "AC50": "7.94 µM (active)"}, {"smiles": "O=C(c1cccc(F)c1)N1CCC2(CC1)CN(c1ccc(-c3ccccc3)cc1)C2", "activity, negative = inhibition": "-13.6%"}, {"smiles": "CN1CCN(c2ncc3nc(-c4ccccc4)c(=O)n(Cc4cccs4)c3n2)CC1", "activity, negative = inhibition": "-5.31%"}, {"smiles": "CSc1nc(C)cc(Nc2ccc(O)c(CN3CCOCC3)c2)n1", "activity, negative = inhibition": "-3.84% [at 11.4 µM]"}, {"smiles": "CC1CCN(CC[C@@H]2CCCN2S(=O)(=O)c2cccc(O)c2)CC1", "AC50": "15.8 µM (active)"}, {"smiles": "O=C(c1ccncc1)N1CCC2(CC1)CN(c1ccc(-c3ccccc3)cc1)C2", "activity, negative = inhibition": "-12.2%"}, {"smiles": "CCN(CC)S(=O)(=O)c1ccc2c3c(cccc13)C(=O)S2", "AC50": "12.6 µM (active)"}, {"smiles": "CCNc1ncc2nc(-c3ccccc3)c(=O)n(CCOC)c2n1", "AC50": "3.16 µM (active)"}, {"smiles": "O=C(c1ccncc1)N1CCC[C@@]2(CCN(c3ccccc3)C2)C1", "activity, negative = inhibition": "3.11%"}, {"smiles": "Cc1ccc(S(=O)(=O)c2c(C)nn(C(C)(C)C)c2OC(=O)c2cccs2)cc1", "activity, negative = inhibition": "-11%"}, {"smiles": "O=C(c1cccc(F)c1)N1CCC2(CC1)CCN(c1cccc(-c3ccccc3)c1)CC2", "activity, negative = inhibition": "-7.3%"}, {"smiles": "CS/C(N)=N/N=C/c1ccc([N+](=O)[O-])cc1", "activity, negative = inhibition": "-28.3%"}, {"smiles": "Cc1cc(C)nc(NC(=O)CCCC(=O)O)c1", "activity, negative = inhibition": "10.1%"}, {"smiles": "Cc1ccc(OC(=O)c2oc3ccc(F)cc3c2C)c(C)c1", "activity, negative = inhibition": "-23.9%"}, {"smiles": "Cc1cc(OCC(F)(F)C(F)(F)C(F)(F)C(F)(F)C(F)(F)C(F)F)nc(N)n1", "activity, negative = inhibition": "-29.2%"}, {"smiles": "CCOc1ccc(C(=O)Nc2cccc(-c3nc4cccnc4o3)c2)cc1Cl", "AC50": "inactive"}, {"smiles": "Cc1ccc(NC(=S)NC(=O)c2c(-c3ccccc3Cl)noc2C)cc1", "activity, negative = inhibition": "-5.21%"}, {"smiles": "CN1CCN(c2ncc3nc(CCc4ccccc4)c(=O)n(Cc4ccc(F)cc4)c3n2)CC1", "activity, negative = inhibition": "1.52%"}, {"smiles": "CCOC(=O)CN(c1ccccn1)S(=O)(=O)c1ccccc1", "activity, negative = inhibition": "-2.7%"}, {"smiles": "Cn1cccc1C(=O)N1CCC2(CC1)CN(C(=O)Nc1ccccc1)C2", "activity, negative = inhibition": "5.13%"}, {"smiles": "COc1ccccc1NC(=S)NCCc1ccccc1", "AC50": "7.08 µM (active)"}, {"smiles": "CN1C[C@H](c2ccccc2)C(O)([C@]2(c3ccccc3)CN(C)C[C@@H](c3ccccc3)C2=O)[C@H](c2ccccc2)C1", "note": "(stereo partly specified)", "activity, negative = inhibition": "-18.6% [at 11.4 µM]"}, {"smiles": "Cc1ccc(N(CC(N)=O)C2SC(=O)N(Cc3cccc(C(=O)O)c3)C2=O)cc1", "note": "(stereo unspecified)", "activity, negative = inhibition": "-6.54%"}, {"smiles": "CC1(C)CC(=O)C(CCCN2C(=O)c3ccccc3C2=O)C(=O)C1", "activity, negative = inhibition": "-4.76%"}, {"smiles": "O=C(c1cccc(F)c1)N1CCC2(CC1)CCN(c1ccccc1)CC2", "activity, negative = inhibition": "-3.45%"}, {"smiles": "Cc1cc(C)cc(NC(=O)C/C(N)=N/O)c1", "activity, negative = inhibition": "-9.04%"}, {"smiles": "Cc1cnc(CNc2ccnc(-c3ccccc3C(F)(F)F)n2)cn1", "AC50": "inactive"}, {"smiles": "COc1ccccc1-c1nc(NCc2cccs2)c2ccccc2n1", "AC50": "1 µM (active)"}, {"smiles": "CCCC[C@H](CC)CN=C(N)NC(N)=NCCCCCCN=C(N)NC(N)=NC[C@@H](CC)CCCC", "AC50": "3.16 µM (active)"}, {"smiles": "CCCCn1c(SCC(N)=O)nc2ccc(N3CCOCC3)cc2c1=O", "activity, negative = inhibition": "-18.6%"}, {"smiles": "CCOC(=O)Cc1csc(NC(=O)c2c(-c3c(Cl)cccc3Cl)noc2C)n1", "activity, negative = inhibition": "-28.7%"}, {"smiles": "Cc1ccc(S(=O)(=O)O[C@H]2C[C@@H](C(C)(C)C)CC[C@@H]2c2ccccc2)cc1", "activity, negative = inhibition": "-9.43% [at 11.4 µM]"}, {"smiles": "CCN(CC)c1ccc(N2C(=O)/C(=C\\c3cccnc3)SC2=S)cc1", "activity, negative = inhibition": "3.38%"}, {"smiles": "O=C(c1cc(C(F)(F)F)cc(C(F)(F)F)c1)N1CCC[C@@]2(CCN(Cc3ccncc3)C2)C1", "AC50": "5.01 µM (active)"}, {"smiles": "O=C(c1ccccc1NS(=O)(=O)c1cccc([N+](=O)[O-])c1)N1CCOCC1", "activity, negative = inhibition": "8.5%"}, {"smiles": "O=C(CSc1nncn1-c1ccccc1)Nc1ccc(N2CCOCC2)cc1", "activity, negative = inhibition": "-25.8%"}]}]}
